Data as given in PubChem BioAssay AID1159580 (chemical genetic matrix, 2015).
Values joined by “and” are separate entries in the source; they are usually repeats but may differ in a detail not shown here. Equal values may be shown once. Screen size: about 5,500 compounds; about 2,000 (36%) were called active. Inconclusive results (about 18%) are left out. Rule as the data show it: active = normalized growth mostly below about 0.91 (no sharp cut-off); inconclusive = no clear call, values can overlap the other calls; inactive = mostly above about 0.92. The list shows a part of the results.

Assay: chemical genetic growth profiling, strain panel (AID 1159580);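 also: tested at 20 µM; growth read once vehicle control cultures reached saturation at 30 °C; 1 = growth at the plate median or of vehicle wells; lower values mean less growth of the strain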
Conditions: S. cerevisiae deletion strains, growth OD

Measured: normalized growth

COc1ccc2[nH]cc(CCN)c2c1
inactive: locus YAL013W, strain DEP1, stronger effect = lower value 0.982 | locus YAL021C, strain ccr4, stronger effect = lower value 1.04 | locus YAL026C, strain drs2, stronger effect = lower value 0.987 | locus YAL030W, strain snc1, stronger effect = lower value 0.995 | locus YAL040C, strain CLN3, stronger effect = lower value 0.967 | locus YBL061C, strain skt5, stronger effect = lower value 0.989 | locus YBR009C, strain hhf1, stronger effect = lower value 1.02 | locus YBR021W, strain FUR4, stronger effect = lower value 0.985 | locus YBR023C, strain chs3, stronger effect = lower value 1 | locus YBR171W, strain sec66, stronger effect = lower value 0.993 | locus YBR229C, strain ROT2, stronger effect = lower value 0.95 | locus YBR231C, strain swc5, stronger effect = lower value 0.986 | locus YBR279W, strain paf1, stronger effect = lower value 0.995 | locus YCL011C, strain gbp2, stronger effect = lower value 1.01 | locus YCL016C, strain dcc1, stronger effect = lower value 1.02 | locus YCL029C, strain bik1, stronger effect = lower value 0.998 | locus YCL061C, strain MRC1 (second series), stronger effect = lower value 1 | locus YCL061C, strain MRC1, stronger effect = lower value 0.998 | locus YCL069W, strain vba3, stronger effect = lower value 0.992 | locus YCR088W, strain abp1, stronger effect = lower value 0.99 | locus YDL005C, strain med2, stronger effect = lower value 1.02 | locus YDL035C, strain GPR1, stronger effect = lower value 0.985 | locus YDL040C, strain nat1, stronger effect = lower value 0.991 | locus YDL074C, strain BRE1, stronger effect = lower value 0.999 | locus YDL101C, strain DUN1, stronger effect = lower value 0.989 | locus YDL134C, strain PPH21, stronger effect = lower value 0.973 | locus YDL185W, strain tfp1, stronger effect = lower value 0.97 | locus YDL192W, strain arf1, stronger effect = lower value 0.989 | locus YDR001C, strain nth1, stronger effect = lower value 0.989 | locus YDR069C, strain doa4, stronger effect = lower value 0.971 | locus YDR101C, strain arx1, stronger effect = lower value 0.998 | locus YDR137W, strain rgp1, stronger effect = lower value 1.01 | locus YDR150W, strain NUM1, stronger effect = lower value 0.963 and 0.992 | locus YDR159W, strain sac3, stronger effect = lower value 0.933 | locus YDR162C, strain NBP2, stronger effect = lower value 0.945 | locus YDR195W, strain ref2 0.951 | locus YDR297W, strain sur2, stronger effect = lower value 0.989 | locus YDR318W, strain mcm21, stronger effect = lower value 0.995 | locus YDR334W, strain swr1, stronger effect = lower value 0.982 | locus YDR335W, strain msn5, stronger effect = lower value 0.995 | locus YDR363W, strain ESC2, stronger effect = lower value 0.978 | locus YDR388W, stronger effect = lower value 0.986 | locus YDR392W, strain spt3, stronger effect = lower value 0.951 | locus YDR502C, strain sam2, stronger effect = lower value 0.995 | locus YEL003W, strain gim4, stronger effect = lower value 0.986 | locus YEL037C, strain rad23, stronger effect = lower value 0.988 | locus YEL061C, strain CIN8 (second series), stronger effect = lower value 0.989 | locus YEL061C, strain CIN8, stronger effect = lower value 0.977 | locus YER002W, strain NOP16, stronger effect = lower value 1.01 | locus YER015W, strain faa2, stronger effect = lower value 1 | locus YER016W, strain bim1, stronger effect = lower value 0.991 | locus YER110C, stronger effect = lower value 0.964 | locus YER111C, strain swi4, stronger effect = lower value 1 | locus YER155C, strain BEM2 (second series), stronger effect = lower value 0.978 | locus YER155C, strain BEM2, stronger effect = lower value 0.993 | locus YER167W, strain BCK2, stronger effect = lower value 0.987 | locus YFR010W, strain ubp6, stronger effect = lower value 0.979 | locus YGL078C, strain dbp3, stronger effect = lower value 0.984 | locus YGL086W, strain mad1, stronger effect = lower value 0.966 | locus YGL167C, strain pmr1, stronger effect = lower value 0.994 | locus YGL173C, strain kem1, stronger effect = lower value 0.997 | locus YGL227W, strain vid30, stronger effect = lower value 0.983 | locus YGL240W, strain doc1, stronger effect = lower value 0.986 | locus YGL248W, strain PDE1, stronger effect = lower value 0.981 | locus YGL253W, strain hxk2, stronger effect = lower value 0.974 | locus YGR078C, strain PAC10, stronger effect = lower value 0.999 | locus YGR135W, strain pre9, stronger effect = lower value 0.989 | locus YGR229C, strain SMI1, stronger effect = lower value 1.02 | locus YGR252W, strain gcn5, stronger effect = lower value 0.843 | locus YHR013C, strain ard1, stronger effect = lower value 0.973 | locus YHR027C, strain rpn1, stronger effect = lower value 1 | locus YHR030C, strain SLT2, stronger effect = lower value 0.985 | locus YHR079C, strain IRE1 (second series), stronger effect = lower value 0.992 | locus YHR094C, strain hxt1, stronger effect = lower value 0.984 | locus YHR129C, strain ARP1, stronger effect = lower value 0.996 | locus YHR142W, strain chs7, stronger effect = lower value 1 | locus YHR200W, strain rpn10, stronger effect = lower value 0.991 | locus YIL066C, strain RNR3, stronger effect = lower value 0.99 | locus YIL073C, strain SPO22, stronger effect = lower value 0.938 | locus YIL125W, strain kgd1, stronger effect = lower value 0.975 | locus YIR030C, strain dcg1, stronger effect = lower value 0.976 | locus YJL092W, strain hpr5, stronger effect = lower value 0.999 | locus YJL095W, strain BCK1 (second series), stronger effect = lower value 0.992 | locus YJL095W, strain BCK1, stronger effect = lower value 1.04 | locus YJL115W, strain asf1, stronger effect = lower value 0.99 | locus YJL129C, strain trk1, stronger effect = lower value 0.995 | locus YJL134W, strain LCB3, stronger effect = lower value 0.988 | locus YJL154C, strain vps35, stronger effect = lower value 0.981 | locus YJL164C, strain tpk1, stronger effect = lower value 1.02 | locus YJL166W, strain qcr8, stronger effect = lower value 1.01 | locus YJL168C, strain set2, stronger effect = lower value 0.999 | locus YJL187C, strain SWE1 (second series), stronger effect = lower value 0.993 | locus YJL187C, strain SWE1, stronger effect = lower value 1.01
